From PubChem BioAssay come the findings set out here.

Calls of active or inactive are those of the source.

One experiment has as its system Neuregulin-1 EGF-like domain. The experiment is described as follows: small molecules binding NRG1 EGF domain – biochemical, small-molecule microarray, 635 nm fluorescence, primary screen (AID 1081).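 Further: binding of the protein to compounds printed on small-molecule microarray slides.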 To be noted: higher = more signal.
Take `COC(=O)C(CC#Cc1ccc2c(c1)[C@]1(C(=O)N2)[C@H](C(=O)N2CCCCCCC2)[C@H]2C(=O)O[C@H](c3ccccc3)[C@H](c3ccccc3)N2[C@@H]1c1ccc(O)cc1)C(=O)OC`: the composite z-score was -0.466. The same measure, in the same setting: with `C=C[C@H](OC)[C@@H](OC(=O)Nc1ccc(SC)cc1)c1ccc(O)c(F)c1` the figure was 1.03. The same measure, in the same setting: then `O=C1O[C@@H](c2ccccc2)[C@@H](c2ccccc2)N2[C@@H](c3ccc(OCCO)cc3)[C@]3(C(=O)Nc4ccc(C#CCCO)cc43)[C@@H](C(=O)N3CCN(c4ncccn4)CC3)[C@H]12`, with 1.2; and `C=CCC(OC(C)=O)[C@@H]1[C@@H](N(Cc2cccc3ccccc23)C(=O)Cc2ccc(F)cc2)c2cc(OCCCO)ccc2N1C(=O)Cc1ccc2ccccc2c1` (stereo not given in full), with -0.607; and `O=C1O[C@@H](c2ccccc2)[C@@H](c2ccccc2)N2[C@@H](c3ccc(O)cc3)[C@]3(C(=O)Nc4ccc(C#CC5(O)CCCCCC5)cc43)[C@@H](C(=O)Nc3nc4ccccc4s3)[C@H]12`, with 0.994. Same read-out and setting: then `C#CCCCON=C1C[C@@H](O)[C@@H](O)[C@@H]2[C@@H]3C(=O)N(Cc4ccc5c(c4)OCO5)C(=O)[C@@H]3CC[C@@H]12`, with 0.562; and `O=C1O[C@H](c2ccccc2)[C@H](c2ccccc2)N2[C@H]1[C@@H](C(=O)NC[C@H](O)c1ccccc1)[C@]1(C(=O)Nc3ccc(C#CC4(O)CCCCCC4)cc31)[C@H]2c1ccc(OCCO)cc1`, with 1.24; and `CCOC(=O)C1=C[C@@H](c2ccccc2)N(S(=O)(=O)c2ccc(C)cc2)[C@H]1c1ccc(F)cc1`, with 0.949. Take `O=[N+]([O-])c1ccc(C[n+]2ccc3ccc(O)cc3c2)o1`: the composite z-score was found to be 1.11.

Tested on in another experiment: not listed separately
The experiment is described as follows: FRG1 expression reporter modulators in myotubes – cell-based, C2C12 myotubes, firefly/Renilla luciferase, luminescence, FRG1 inhibition for FSHD, primary screen (AID 1084). Particulars: FRG1 promoter luciferase, higher = more signal, called active from +8 up or from −8 down.
Regarding `CCCNC(=O)[C@@]1(Sc2ccc(C)cc2)CC(=O)N(Cc2ccccc2Cl)[C@@H]1c1ccc(CO)cc1`, the z-score was -3.75 (inactive). On the same count and under the same terms, then `C[C@H]1COC(=O)[C@H](Cc2ccccc2)NC(=O)[C@@H](C)COC(=O)[C@H](Cc2ccccc2)NC1=O`, with -1.06 (inactive).

On to `CC(C)N1CC=CC23O[C@@H]4/C=C\CCCOC(=O)C4[C@H]2C(=O)N(CCO)[C@@H]3C1=O` (stereo not given in full), for which the z-score is -0.469 (inactive).

With `COC(=O)[C@@]1(Cc2ccc(OC)cc2)[C@H]2c3cc(C(=O)N(C)C)n(CCc4ccc(OC)c(Br)c4)c3C[C@H]2CN1C(=O)c1ccccc1`, the z-score is -0.151 (inactive). On the same count and under the same terms, with `COCCOC(=O)N1C(=O)[C@@]2(c3cc(C#CCCO)ccc31)[C@H](c1ccc(O)cc1)N1[C@H](c3ccccc3)[C@H](c3ccccc3)OC(=O)[C@H]1[C@@H]2C(=O)Nc1nc2ccccc2s1` the figure was -0.205 (inactive); with `C=CC[C@]1(C(=O)N2CCCCC2)N=C(c2ccc(OCCCO)cc2)O[C@H]1c1ccccc1N=[N+]=[N-]`, -2.1 (inactive); with `CCCC=C(CCC)[C@@H](NS(=O)(=O)c1cccc(C(F)(F)F)c1)c1ccc(C(=O)OC)cc1`, 2.49 (inactive). Same read-out and setting: then `COc1ccc([Si](C)(C)[C@@H]2[C@@H](CC(=O)N(CCO)Cc3ccccc3)O[C@]3(C(=O)N(Cc4cccc(N5CCC5=O)c4)c4ccccc43)[C@H]2C)cc1`, with -0.645 (inactive); and `COc1cc([C@@H]2N[C@H](C(=O)O)Cc3c2[nH]c2ccccc32)cc(OC)c1OC`, with -0.643 (inactive).

Regarding `COCC(=C=CC[C@H](O)c1ccc(OCCO)cc1)C[C@H](O)c1ccccn1`, the z-score was 1.61 (inactive). For `COCCOC(=O)N1C(=O)[C@@]2(c3cc(C#CC4(O)CCCCCC4)ccc31)[C@H](C(=O)N1CCCCCCC1)[C@H]1C(=O)O[C@H](c3ccccc3)[C@H](c3ccccc3)N1[C@@H]2c1ccc(O)cc1`, the z-score was -0.492 (inactive). Turning to `C=CCC(OC(C)=O)[C@@H]1[C@@H](N(Cc2cc3ccccc3o2)C(=O)c2ccc(C)cc2)c2cc(OCCCO)ccc2N1C(=O)c1ccc2ccccc2n1` (stereo not given in full), the z-score was -0.508 (inactive). Turning to `C=C(COC)C(=O)CC[C@H](OC(=O)c1ccccc1-c1ccccc1C(=O)O)c1cccc(OCCO)c1`, the z-score was -3.97 (inactive). On the same count and under the same terms, with `CC(C)[Si](OCC[C@H]1O[C@]2(C(=O)N(Cc3ccccc3)c3ccccc32)[C@@H](C)[C@@H]1[Si](C)(C)O)(C(C)C)C(C)C` the figure was 0.562 (inactive). Still for that read-out and setting: then `CO[C@H]1COC(=O)CC=C[C@H](C)[C@@H](OC)COC(=O)CC=C[C@@H]1C`, with -1.12 (inactive); and `COCCOC(=O)N1C(=O)[C@@]2(c3cc(C#CC4=CCCCC4)ccc31)[C@H](C(=O)NC[C@H](O)c1ccccc1)[C@H]1C(=O)O[C@H](c3ccccc3)[C@H](c3ccccc3)N1[C@@H]2c1ccccc1OCCO`, with -0.0011 (inactive).
